# POLH inh – inhibitors of human DNA polymerase eta; Potency, µM (titrated, usually from 114 µM), for inactives: at the top dose activity change, negative = inhibition, hits mostly inhibitors; actives 1.2% (n = 390,000); Q9Y253; recombinant Pol eta, fluorescent DNA replication assay; also: potency is read from the fitted curve at half-maximal effect; % is scaled to controls: 0 for no effect and ±100 for the full control effect
#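 Pol eta at 10 nM preincubated with compounds 15 min at room temperature; reaction started with fluorescent substrate (50 nM final) and read kinetically at 0 and 10 min.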
# Pol beta inh – DNA polymerase beta (human) inhibition. P06746. Pol beta primer extension/strand displacement, fluorescence kinetic. Potency, µM (titrated, usually from 114 µM), for inactives: top-dose activity change, negative = inhibition, usual class: inhibitors. actives 1.3% (n = 340,000). AID 485314; also: potency is read from the fitted curve at half-maximal effect; % is scaled to controls: 0 for no effect and ±100 for the full control effect
#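 Values derive from four-parameter Hill fits of normalized kinetic data: reads at 0 and 10 min following addition of 50 nM substrate to 10 nM Pol beta preincubated 15 min with compound.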
# PI5P4Ka inh – PI5P4K alpha (human) kinase inhibition; P48426; PI5P4Kalpha enzyme, ADP-Glo luminescence, 60 min; active compounds read low; max response, %; actives 1.2% (n = 330,000); active = max response of -50% or lower; inconclusive = between -30% and -50%; inactive = -30% or higher; also: value at the top dose of about 77 µM; % is scaled to controls: 0 for no effect and ±100 for the full control effect
#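 Single end-point luminescence (ADP-Glo) quantified ADP from PI5P4Kalpha turnover; ATP 5 microM final, 1 h at RT, 0.1% CHAPS and 0.28 mM EGTA in HEPES pH 7.4.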
# Pol kappa inh – inhibitors of human DNA polymerase kappa; purified Pol kappa, fluorescent DNA synthesis assay, 10 min; Potency, µM (top dose mostly 107 µM), inactives show at the highest dose activity, negative = inhibition, most hits filed as inhibitors; actives 0.53% (n = 400,000); AID 588579; also: potency is read from the fitted curve at half-maximal effect; % is scaled to controls: 0 for no effect and ±100 for the full control effect
#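 Readout: fluorescence, taken kinetically at 0 and 10 min. Conditions: 10 nM Pol kappa, 15 min RT compound preincubation, 50 nM substrate final. Controls: enzyme-free buffer wells.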
# FEN1 inh – inhibitors of human flap endonuclease 1. Potency, µM (top dose mostly 114 µM), without a hit: at the highest dose activity change, negative = inhibition, usual class: inhibitors. AID 588795. actives 0.35% (n = 390,000). Recombinant FEN1 flap cleavage, fluorescence, 15 min. P39748; also: potency is read from the fitted curve at half-maximal effect; % is scaled to controls: 0 for no effect and ±100 for the full control effect; nearly all actives have a fitted effect of over 65% in size
# Target sequence (P39748 whole entry, looked up): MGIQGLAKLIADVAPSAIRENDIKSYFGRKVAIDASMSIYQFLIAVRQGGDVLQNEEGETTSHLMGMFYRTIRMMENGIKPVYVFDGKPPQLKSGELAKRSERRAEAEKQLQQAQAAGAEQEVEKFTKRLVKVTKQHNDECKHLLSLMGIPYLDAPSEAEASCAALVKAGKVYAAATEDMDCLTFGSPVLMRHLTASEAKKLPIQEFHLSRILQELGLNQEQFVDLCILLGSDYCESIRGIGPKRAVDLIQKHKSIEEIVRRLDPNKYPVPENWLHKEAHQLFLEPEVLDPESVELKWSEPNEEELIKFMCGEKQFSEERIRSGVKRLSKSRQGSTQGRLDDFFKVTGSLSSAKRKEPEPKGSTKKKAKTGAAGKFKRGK
#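 Enzyme 10 nM, 15 min RT preincubation with compound; start with substrate 50 nM final; reads at 0 and 15 min; qHTS titration, four-parameter Hill fit.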
# Pol iota inh – blocks human DNA polymerase iota activity; Q9UNA4; Pol iota fluorescent replication assay, 10 min; Potency, µM (top dose mostly 115 µM), for inactives: at the highest dose activity, negative = inhibition, most hits filed as inhibitors; actives 1% (n = 390,000); AID 588590; also: potency is read from the fitted curve at half-maximal effect
#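 Fluorescent replication assay read twice, at 0 min and 10 min after adding 50 nM (final) substrate. Enzyme (10 nM) and compounds were first incubated 15 min at room temperature; enzyme-free buffer wells were negative controls.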
# An asterisk follows results filed as active; ? = inconclusive; / = no result shown; [ ] = dose if it differs, or a comment. Compounds with a hit are over-represented: about 2.8% of the library has one in this group of screens. Unless noted, calls follow the shape of the dose curve; as a rule, active = well fitted curve in the direction sought with a large enough effect; inconclusive = small, poorly fitted or top-dose-only effect, or another doubt; inactive = no such curve, though single readings can be large; an effect the other way counts as inactive or inconclusive.
SMILES,POLH inh,Pol beta inh,PI5P4Ka inh,Pol kappa inh,FEN1 inh,Pol iota inh
O=C(Oc1ccc2ccc(=O)oc2c1)C1CCCCC1,-10%,16%,-5,-12%,-3%,9%
CCOC(=O)C1=C(N)n2c(s/c(=C\c3ccco3)c2=O)=C(C(=O)OC(C)C)C1c1ccco1 (centres undefined),0%,?,-1,-26%,-10%,?
Cc1cc(C)n2nc(SCC(=O)Nc3cccc(C(F)(F)F)c3)nc2n1,4%,30%,/,6%,5%,0%
CCOc1ccc(-c2cc3cc(OC)c(OC)cc3c(C)n2)cc1,15%,-20%,6,-11%,0%,58%
O=C(O)CC/C=C\CC[C@H]1[C@@H](N2CCCCC2)[C@@H](O)C[C@@H]1OCc1ccc(-c2ccccc2)cc1,/,/,/,-8%[19.4 µM],/,/
O=C(CCl)N1CCN2C(=O)c3ccccc3C12c1ccc(Cl)cc1 (centres undefined),79µM*,-21%,-7,2%,2%,69%
CNc1ncncc1-c1ccc(C(=O)N(C)C)cc1,/,/,/,-4%[60.1 µM],/,/
COc1cc(OC)c(OC)cc1/C=C/c1nccc2ccccc12,/,/,/,-21%,?,?
Cc1ccc(CN2CC(C(=O)Nc3nnc(SCc4c(Cl)cccc4Cl)s3)CC2=O)cc1 (centres undefined),?,13µM*,-2,-25%,-16%,?
O=C(Nc1cccc(Cl)c1)c1cc2c(=O)[nH]c3ccccc3c2s1,/,-25%,/,-23%,-6%,1%
Cc1cc(-c2csc(NC(=O)c3ccc(C#N)cc3)n2)c(C)n1Cc1ccco1,?,0%,-62*,?,1%,?
O=C(O)c1ccc(/C=C2\SC(=S)N(NC(=O)c3ccccc3)C2=O)cc1,-15%,?,-12,?,-3%,?
CCN(C(=O)c1ccc(Br)o1)C1CCS(=O)(=O)C1 (centres undefined),-19%,/,4,-8%,-10%,54%
Cc1ccc(NC(=O)CN2C(=O)S/C(=C\c3cc(C)n(-c4cccc(C(=O)O)c4)c3C)C2=O)cc1,56µM*,45µM*,-24,-7%,-18%,?
O=C(CSc1nc2cc(Cl)ccc2s1)c1ccco1,-7%,-1%,/,-21%,-9%,62%
O=C(C[n+]1csc2ccccc21)c1ccc(O)c(O)c1,/,/,/,25µM*,50µM*,14µM*
CCOC(=O)c1ccc(CC(=O)c2ccc(O)cc2O)o1,-7%,29%,-9,-16%,-1%,0%
Cc1cccc(N(C)S(=O)(=O)c2ccc3c(c2)C(C)(C)C(=O)N3C)c1,?,22µM*,-19,?,-10%,?
CCCCNc1ncnc2oc(-c3ccco3)c(-c3ccco3)c12,/,/,/,?,?,71µM*
COc1ccc(NC(=O)CN(c2ccc([N+](=O)[O-])cc2)S(=O)(=O)c2ccccc2)cc1,-17%,0.11µM*,6,-5%,10%,5%
Cc1nn(Cc2ccc(Cl)cc2)c(C)c1NC(=O)CCCn1nc([N+](=O)[O-])c(Cl)c1C,0%,89µM*,6,-17%,-5%,11%
Nc1ccc(/C=C/c2nc3ccccc3s2)cc1,/,/,/,-23%,-26%,-20%
O=C(O)CSc1c2c(nc3cc(C(=O)Nc4ccc(F)c(Cl)c4)ccc13)CCC2,?,?,/,?,-24%,50µM*
CCOC(=O)c1c(-c2ccc(Br)cc2)csc1NC(=O)c1ccc(C(C)(C)C)cc1,-15%,26%,/,-19%,-15%,-15%
COc1ccc(N(C(=O)Cc2cccs2)C2C=CS(=O)(=O)C2)cc1 (centres undefined),?,16µM*,?,-32%,7%,?
SMILES,POLH inh,Pol beta inh,PI5P4Ka inh,Pol kappa inh,FEN1 inh,Pol iota inh
CCCCOCCCNC(=O)C[C@@H]1C[C@@]2(C(=O)OC)CCCCC=C2N(Cc2ccc(Cl)cc2Cl)C1=O,/,/,24,/,/,/
Clc1nssc1=Nc1ccccc1,14%,-1%,-57*,6%,-1%,87%
CCC(=O)Nc1c(C#N)c2nc3ccccc3nc2n1-c1ccc(C)cc1,46%,/,1,-1%,-10%,22%
CCOc1ccccc1C1C2C(=O)N(c3ccccc3)C(=O)C2ON1c1ccccc1 (centres undefined),-18%,5%,/,-7%,2%,56µM*
COc1cccc(C(=O)OCC(=O)NC23CC4CC(CC(C4)C2)C3)c1,-23%,/,7,-5%,-7%,57%
Cc1nnc(N/N=C\c2ccc(-c3cccc(C(=O)O)c3)o2)n1N,?,?,?,?,-13%,2.5µM*
COc1ccc(OC)c(NC(=O)c2cccc(NC(=O)c3ccco3)c2)c1,-11%,/,-18,/,/,/
COc1cccc(OCc2cc(C3Nc4ccccc4C(=O)N3c3ccccc3)ccc2OC)c1 (centres undefined),/,/,/,9%,3%,26%
O=C(NNC(=O)C1C2CCCCC21)c1coc(=O)c(Br)c1 (centres undefined),50µM*,?,?,?,7%,45µM*
Cc1cccc(NC(=O)CN2C(=O)N/C(=C\c3cccn3-c3cccc(C(=O)O)c3)C2=O)c1,?,14µM*,-14,?,?,50µM*
Cc1ccc(S(=O)(=O)c2[nH]c(-c3ccccc3)nc2SCC(=O)O)cc1,-18%,6%,/,-25%,14%,21%
FC(F)(F)c1cc(-c2ccco2)nc(NCc2cccs2)n1,?,1%,?,-10%,-22%,8%
Cc1cc(C(=O)O)ccc1-c1ccc(/C=C2\NC(=O)N(Cc3ccccc3Cl)C2=O)o1,4.5µM*,14µM*,-67*,22µM*,?,5.6µM*
CN(C)c1ccc(NC(=O)Cn2c(SCc3ccc(F)cc3)nc3cccnc32)cc1,-14%,18µM*,/,-7%[60.1 µM],-9%,-5%
Cc1cccc(OCCCCn2nnc3sc4c(c3c2=O)CCC(C)C4)c1 (centres undefined),/,14µM*,/,-25%,3%,?
NS(=O)(=O)c1ccc(CCNC(=O)c2ccc(-c3ccccc3)cc2)cc1,?,-4%,-11,-5%,6%,46%
Cc1ccc(CSc2nc3cccnc3n2Cc2nc(-c3ccccc3F)oc2C)cc1,-10%,-1%,/,-7%,-21%,5%
CC/C(=N\NC(=O)CCC(=O)NCc1ccccc1)c1ccc(O)cc1,1%,7%,15,-11%,-3%,48%
COc1cccc(C(=O)NN2CC(O)=C(c3nc(C)cs3)C2=N)c1,?,0%,0,-2%,21%,10%
COc1cc(/C=N/Nc2ccc(Cl)c(C(=O)O)c2)ccc1OC(=O)c1cccs1,79µM*,?,6,-12%,-1%,80%
COc1ccc(C2=Nn3c(nnc3-c3ccccc3F)SC2)cc1OC1CCOC1 (centres undefined),-7%,/,/,?,-3%,-18%
O=C(NC1CCCC1)C1c2ccccc2OCC(=O)N1C1CC1 (centres undefined),/,/,0,/,/,/

# Assay outcomes (PubChem)
